Polio RdRp inh = poliovirus RNA polymerase inhibition; P03300; poliovirus polymerase elongation, fluorescence polarization; stronger effect = lower value; % elongation, % (compound at 16.7 µg/mL); actives 0.66% (n = 150,000); AID 588519; in the data active = % elongation below about 90%
MenB inh = inhibitors of Mycobacterium tuberculosis MenB enzyme; P9WNP5; MenB enzyme assay, absorbance read-out; inhibition, % (no concentration beside the values); actives 0.43% (n = 100,000); in the data active = inhibition above about 21%, passing the limit was not always enough
MbtI inh = inhibitors of Mycobacterium tuberculosis siderophore enzyme MbtI. P9WFX0. purified MbtI enzyme, fluorescence intensity read-out. inhibition, % (no concentration beside the values). actives 0.89% (n = 100,000); in the data active = inhibition mostly above about 56%, no sharp cut-off; inactive = mostly below about 77%
Target sequence (P9WFX0 whole entry, looked up): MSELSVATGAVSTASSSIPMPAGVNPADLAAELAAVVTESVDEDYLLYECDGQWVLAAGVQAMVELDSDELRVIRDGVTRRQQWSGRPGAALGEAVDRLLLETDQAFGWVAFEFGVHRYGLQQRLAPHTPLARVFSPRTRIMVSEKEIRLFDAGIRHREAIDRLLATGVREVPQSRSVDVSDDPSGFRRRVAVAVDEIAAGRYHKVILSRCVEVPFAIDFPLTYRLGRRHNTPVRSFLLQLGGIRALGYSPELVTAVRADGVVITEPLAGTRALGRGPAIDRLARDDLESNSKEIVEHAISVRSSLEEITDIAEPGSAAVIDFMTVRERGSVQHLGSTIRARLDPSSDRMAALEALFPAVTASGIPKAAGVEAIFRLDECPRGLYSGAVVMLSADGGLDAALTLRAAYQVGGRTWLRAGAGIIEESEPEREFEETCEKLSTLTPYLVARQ
AID504770 = growth inhibitors of E. coli YBA685 in a screen for V. cholerae RctB (chromosome II replication) inhibitors; actives 0.27% (n = 130,000); AID 504770; E. coli YBA685 rctB-dependent plasmid, OD600 growth, 3 h; stronger effect = lower value; z-score (concentration not given with the values); in the data active = z-score below about -2, passing the limit was not always enough
Each line names hits and unclear results; the compound was inactive in the other large screens; ! = repeats disagree. Sampled rows, rich in hits. Any-hit rate of the full collection: about 1.4%.

CC(C)=NNC(=O)COc1ccccc1	none
CCOC(=O)c1c(C)[nH]c(C)c1S(=O)(=O)N1CCCC(C(=O)Nc2ccccc2OCC)C1 (configuration not stated)	Polio RdRp inh -7.0 (no result: MenB inh, MbtI inh, AID504770)
CCOC(=O)CC(=O)c1c[nH]c2ccccc12	AID504770 -2.2 (no result: MbtI inh)
CCN(CC)C(=O)Nc1cccc(Cl)c1	MenB inh 33
N#CCn1ccn(-c2ccc(F)c(Cl)c2)c(=O)c1=O	none
C=CCN(CC=C)Cn1[nH]c(-c2cccs2)nc1=S	MbtI inh 96
C=CCNc1oc(-c2ccccc2C)nc1C#N	none
c1coc(CNc2nc(C34CC5CC(CC(C5)C3)C4)cs2)c1	MbtI inh 59
Cc1cc2c(c(=O)o1)C(c1ccc(F)cc1)C(C#N)=C(N)O2 (configuration not stated)	none (no result: MbtI inh)
CC(C)(C)NC(=O)CSc1n[nH]c(-c2cccs2)n1	none
CCN(C(=O)NS(=O)(=O)c1ccc(C)cc1)C1CCCCC1	none
O=C(CSc1ncnc2[nH]ncc12)CSc1ncnc2[nH]ncc12	MenB inh active
CCN(Cc1nc(-c2ccc(OC)c(OC)c2)no1)C(=O)Cc1cccc2ccccc12	none
CCCNC(=O)CSc1n[nH]c(=S)s1	MbtI inh 57
CN(C)CCNCc1ccc(-c2ccccc2)o1	MenB inh 61.2
CN(c1ccccc1)S(=O)(=O)c1ccc(Cl)cc1	none (no result: MbtI inh)
CCCN(Cc1nnc(-c2ccco2)o1)C(=O)c1cccnc1SCc1c(C)noc1C	Polio RdRp inh 89.0
CCOC(=O)c1sc(S(C)=O)c2c1CCCC2=O (configuration not stated)	MbtI inh 63
Cc1ccc2ccc(C3C(=O)c4cccnc4C3=O)nc2c1 (configuration not stated)	none (no result: MbtI inh)
Cc1ccccc1CN(C)C(=O)C1CC(=O)N(Cc2ccccc2)C1 (configuration not stated)	none
COC(=O)CC1SC(=O)NC1=Nc1ccc(C)cc1 (configuration not stated)	none (no result: Polio RdRp inh, MenB inh, MbtI inh)
Cn1cc(Br)c(N2C(=O)C=CC2=O)n1	MbtI inh 95, AID504770 -4.2
CCN1CSC(=S)N(Cc2ccc(OC)cc2)C1	none
Cc1ccc(OCC(=O)N2CCCCC2)c(C)c1	none (no result: MbtI inh)
CC(C)P(=O)(c1cccc(C(=O)O)c1)C(C)C	MenB inh 23 (no result: MbtI inh)
Cc1ccc(-n2c(SCc3cc(C)on3)nc3sc(C)c(C)c3c2=O)c(C)c1	none
O=C(c1csc(-c2ccccc2)n1)N(Cc1ccccn1)Cc1ccccn1	none (no result: Polio RdRp inh, MenB inh, MbtI inh)
COc1ccc(NC(=O)CSc2nnc(N)s2)cc1	none (no result: MenB inh, MbtI inh, AID504770)
CCOC(=O)Cc1c[nH]c2ccccc12	none
CC1=C(C)C(=O)C(NCc2ccccn2)=CC1=O	Polio RdRp inh 66.0
O=S1(=O)N=C2CCCCCN2C(c2ccc(Br)cc2)N1 (configuration not stated)	Polio RdRp inh 22
C=CCNC(=S)Nc1ccccc1	none
Cc1nc2sc3c(c2c2nncn12)CCCC3	none
Clc1ccc(-n2ccnc2Sc2ncnc3sc4c(c23)CCCC4)cc1	none (no result: Polio RdRp inh)
O=C(Nc1ccc(N2CCN(Cc3ccccc3Cl)CC2)cc1)c1ccc2c(c1)OCCO2	none
Cc1ccc(NC(=O)CSC(=N)N)cc1	none
COc1cccc(N2CCN(C(=O)CCCn3sc4ccccc4c3=O)CC2)c1	MbtI inh 96.8
NC(=O)COC(=O)c1n[nH]c2ccccc12	AID504770 -3.5
C=Cc1ccc(C=C)cc1	Polio RdRp inh 64.0, MbtI inh 72.1
COc1ccc(C(=O)n2c3c(c(=O)n2-c2ccccc2)Cc2ccc(OC)cc2O3)cc1	MenB inh 54.0
CCOC(=O)c1sc2nc(CSc3ccccc3)nc(Nc3ccn(C)n3)c2c1C	none
CC(C)(C)NC(=O)COc1ccc(CNc2ccc3c(c2)OCCO3)cc1	none
CCC(C)NC(=O)CCC(=O)NNc1nc2ccccc2c2nc(C)nn12 (configuration not stated)	Polio RdRp inh 36.0 (no result: MenB inh, MbtI inh, AID504770)
CCOc1ccc(N2C(=O)/C(=C/c3cccs3)C(=O)N(c3ccccc3)C2=S)cc1	MbtI inh 73
Cc1nnc(SCC(=O)Nc2ccccc2)n1N	none (no result: Polio RdRp inh, MenB inh, MbtI inh)
O=C(CSc1nnc(-c2ccccc2F)n1C1CC1)c1ccc(Cl)s1	none
COCCOc1ccc(C(F)(F)F)cc1Nc1nc2ccccc2o1	Polio RdRp inh 87
COc1ccc(C/C(N)=N/O)cc1OC	MenB inh 21
Clc1ccc(Cl)c(-c2nn3c(Cn4nnc5ccccc54)nnc3s2)c1	MbtI inh 93

Compound activity (PubChem)
